Compound activity from PubChem.
Hits are enriched below; roughly 19% of the tested compounds scored in any of these assays.
HT1080 IDH1KD tx: qHTS for induction of synthetic lethality in tumor cells producing 2HG: qHTS for the HT-1080-IDH1KD cell line | HT-1080 IDH1 knockdown viability, ATP luminescence, 48 h | Potency, µM (series often up to 46.1 µM), for inactives: top-dose activity, negative = toxicity, hits mostly cytotoxic | 360,000 compounds, 2% hits | AID 686971, 2013;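 note: potency is the fitted concentration of half-maximal effect; 0% = DMSO wells and -100% = cell-free medium wells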
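Luminescent ATP read-out (CellTiter-Glo, 10 min at room temperature) after 48 h compound exposure at 37 °C gave viability of IDH1-knockdown HT-1080 cells. Activity was normalised to DMSO and cell-free wells, then fitted as concentration-response curves.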
HT1080-NT tox: qHTS for induction of synthetic lethality in tumor cells producing 2HG: qHTS for the HT-1080-NT fibrosarcoma cell line | Potency, µM (highest dose often 46.1 µM), without a hit: top-dose activity, negative = less viability, most hits filed as cytotoxic | HT-1080-NT fibrosarcoma viability, CellTiter-Glo ATP luminescence, 48 h | AID 686970, 2013 | 360,000 compounds, 1.6% hits;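 note: NT is the 2HG producing partner of a matched IDH1 knockdown line; potency is the fitted concentration of half-maximal effect; 0% = DMSO-treated cells and -100% = media-only wells without cells; nearly all actives have a fitted effect of over 55% in size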
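HT-1080-NT fibrosarcoma cells (2HG-overproducing), 750 cells/well in RPMI with 5% FBS, dosed after 2 h and incubated 48 h at 37C. CellTiter-Glo luminescence normalized to DMSO and no-cell wells; concentration-response curves fitted and classed.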
IL1B secr inh: qHTS for Inhibitors of Inflammasome Signaling: IL-1-beta AlphaLISA Primary Screen. THP-1 LPS/ATP IL-1B secretion, AlphaLISA, 16 h; hits give low values. activity change, % at 57.5 µM. 360,000 compounds, 4.7% hits; in the data active = activity change below about -50%; inconclusive = mostly about -30% to -49%
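Secreted IL-1B measured by AlphaLISA bead assay after 16 h compound exposure of THP-1 cells; compounds (final up to 57.5 uM) added 1 h before LPS (250 ng/mL) and ATP (1.25 mM) stimulation; lower signal means less secretion.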
TDP1 cell CPT: qHTS for Inhibitors of human tyrosyl-DNA phosphodiesterase 1 (TDP1): qHTS in cells in presence of CPT. chicken DT40 Tdp1-/-;hTDP1 cells + 20 nM CPT, ATP luminescence, 48 h. Potency, µM (highest dose often 46.2 µM), for the others: top-dose activity change, negative = growth inhibition, most hits filed as inhibitors. 420,000 compounds, 12% hits. AID 686979, 2013; note: potency is the fitted concentration of half-maximal effect; nearly all actives have a fitted effect of over 55% in size
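Chicken DT40 Tdp1-/- cells stably complemented with human TDP1 were seeded at 400 cells/well in medium containing 20 nM camptothecin, exposed to pin-transferred compounds, and grown at 37 °C for at least 48 hr. Viability was read as ATP luminescence.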
DT40 TDP1 no CPT: qHTS for Inhibitors of human tyrosyl-DNA phosphodiesterase 1 (TDP1): qHTS in cells in absence of CPT. DT40 Tdp1-/- hTDP1 cells, no CPT, ATP luminescence, 48 h. Potency, µM (top dose mostly 46.2 µM), without a hit: top-dose activity change, negative = growth inhibition, most hits filed as inhibitors. 420,000 compounds, 15% hits; note: potency is the fitted concentration of half-maximal effect; nearly all actives have a fitted effect of over 55% in size
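Luminescent ATP content (CellTiter-Glo) served as the growth readout. Knockout chicken DT40 cells expressing human TDP1 were exposed to compounds without camptothecin for a minimum 48 hr at 37 °C.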
The depositor's hits bear a star; ? = inconclusive; . = no result shown. Unless noted, calls come from the whole dose curve; as a rule, active = well fitted curve in the direction sought with a large enough effect; inconclusive = small, poorly fitted or top-dose-only effect, or another doubt; inactive = no such curve, though single readings can be large; an effect the other way counts as inactive or inconclusive. Unless noted, % is set by controls: 0 for no effect and ±100 for the full control effect.

SMILES	HT1080 IDH1KD tx	HT1080-NT tox	IL1B secr inh	TDP1 cell CPT	DT40 TDP1 no CPT
CCc1ccc(C(=O)NNC(=O)C2CC(=O)N(Cc3ccccc3)C2)cc1 (stereo unspecified)	8.5%	0.1%	-14.4	-13.8%	-22.7%
COc1nc(=O)n(C2CCCO2)cc1C (stereo unspecified)	-5.0%	2.2%	18.1	18.0%	-29.1%
CC(C)C(=O)Nc1ccc(S(=O)(=O)N2CCC(c3nc4ccccc4[nH]3)CC2)cc1	-19.2%	-16.2%	-22.6	?	20.6µM*
COc1ccc(NC2=NC3(CCCCC3)N=C(N)N2)cc1	8.3%	11.3%	-85.5*	-14.3%	-22.0%
CC(C)OC(=O)c1cccc(NC(=O)c2ccccc2)c1	-6.3%	-2.9%	-3.4	13µM*	13µM*
Cc1ccc(C)c(NC(=O)CSc2nc3ccc(N4C(=O)c5ccccc5C4=O)cc3s2)c1	2.3%	5.2%	-2.0	1.5%	-11.4%
O=C(NC1CC1)c1ccc2c(Cl)c3c(nc2c1)CCCC3	11.6%	1.5%	-29.3	?	?
COc1ccccc1-c1cc2nc(-c3ccccc3)cc(N3CCN(C(=O)c4ccco4)CC3)n2n1	4.1%	-0.1%	13.8	11.6µM*	6.51µM*
CCCCOc1ccc(CNn2c(C)nc3ccccc3c2=O)cc1	0.9%	8.7%	-3.7	?	23.1µM*
CC(=O)Nc1ccccc1C(=O)C(=O)Nc1ccc(C(=O)N2CCOCC2)cc1	-4.4%	-0.9%	-2.8	-3.3%	-17.4%
O=c1[nH]c(/C(=N\O)c2ccccc2)no1	-3.8%	-6.1%	-16.6	?	14.6µM*
CC(=O)N1c2ccc(S(=O)(=O)NCC3CCC(C(=O)N(C)Cc4ccccc4)CC3)cc2CC1C (stereo unspecified)	-17.9%	-17.4%	0.0	?	?
COc1ccc(C2c3cc(OC)c(OC)cc3CCN2C(=O)c2ccccc2)cc1OC (stereo unspecified)	-29.3%	-23.1%	-9.8	?	9.2µM*
CCOC(=O)Cn1nnnc1CN(Cc1ccc(OC)cc1)Cc1cc2cc(C)cc(C)c2[nH]c1=O	-4.3%	-1.3%	0.0	23.1µM*	25.9µM*
COc1ccc(C=C2SC(=S)NC2=O)cc1	-24.1%	-18.8%	-14.8	?	18.4µM*
COc1ccc(CNC(=O)c2ccc3c(c2)CCN3S(=O)(=O)c2ccc(Cl)cc2)cc1	.	.	.	?	16.4µM*
Cc1ccc(C(=O)CC(=O)c2cccc(F)c2)c(O)c1	?	?	62.1	7.31µM*	6.51µM*
CC12CCC(=O)N1C(C(=O)Nc1ccccc1N1CCCCC1)CS2 (stereo unspecified)	-2.6%	8.3%	0.0	?	?
CCOc1ccc(C(=O)OCC(=O)N(Cc2ccccc2)Cc2ccccc2)cc1OC	-9.0%	-11.9%	-4.4	20.6µM*	?
CC(NCc1cccs1)C(=O)NC1CCCCC1 (stereo unspecified)	11.9%	2.1%	-62.2*	-29.6%	-0.8%
CN(C(=O)CSc1cn(CC(=O)N2CCCCCC2)c2ccccc12)c1ccccc1	.	.	.	?	18.4µM*
O=C(CN1CCN(c2ccccc2)CC1)Nc1ccccc1Cl	-0.7%	-0.4%	0.6	?	-4.4%
CCc1n(CC(O)COCc2ccccc2)c2ccccc2[n+]1C (stereo unspecified)	-4.7%	-9.0%	32.9	?	?
COc1ccccc1N1CCN(C(=O)C2CCC(CNS(=O)(=O)c3ccc(NC(C)=O)cc3)CC2)CC1 (stereo unspecified)	-12.1%	-16.3%	3.0	?	-15.1%
CCN(CC)S(=O)(=O)c1ccc(C(=O)NNC(=O)C2CCN(S(=O)(=O)c3ccc(Cl)cc3)CC2)cc1	2.1%	5.7%	-0.5	-21.3%	-25.7%
Cn1cnc2cc(NCc3ccc(Cl)cc3)ccc21	4.5%	-1.6%	-4.2	?	?
COc1ccc(-c2nc(SCC(=O)N3CCC(C)CC3)n[nH]2)cc1	.	.	.	?	-18.6%
